Assay outcomes: PubChem, National Center for Advancing Translational Sciences (NCATS)
EPAC2 ag = EPAC2 (human) agonism; Q8WZA2; EPAC2 activation, biochemical qHTS; response scale: 100% = 6.5 mM cAMP response; Potency, µM (series often up to 154 µM), inactives show at the highest dose activation, actives largely listed as activators; hit rate 0.079% among 360,000; AID 720711; also: nearly all actives have a fitted effect of over 50% in size
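Exchange assay: 100 nM EPAC2 with 250 nM Rap1B-BODIPY-GDP and 50 uM GDP. Fluorescence (ex 480/em 540 nm) read every 5 min for 30 min at room temperature. Data normalized to 6.5 mM cAMP as agonist control.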
EPAC2 antagonist = blocks human EPAC2 exchange factor; Q8WZA2; EPAC2 GEF exchange of Rap1B-BODIPY-GDP, fluorescence; Potency, µM (top dose mostly 114 µM), without a hit: at the top dose activity, negative = inhibition, most hits filed as inhibitors; hit rate 0.18% among 360,000; also: % is scaled to controls: 0 for no effect and ±100 for the full control effect; nearly all actives have a fitted effect of over 45% in size
USP1-UAF1 inh = inhibitors of human USP1/UAF1 deubiquitinase; recombinant USP1/UAF1, Ub-Rhodamine cleavage fluorescence; hit rate 0.23% among 390,000; Potency, µM (doses to about 57.1 µM), without a hit: at the top dose activity change, negative = inhibition, actives largely listed as inhibitors; also: % is scaled to controls: 0 for no effect and ±100 for the full control effect; nearly all actives have a fitted effect of over 60% in size
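High-throughput fluorogenic screen: 1nM USP1/UAF1 complex, Ub-Rho substrate 150nM final, 50mM HEPES pH 7.8 with 0.5mM EDTA, 0.1 mg/ml BSA, 1mM TCEP and 0.01% Tween-20.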
BRCA1 expr act = BRCA1 expression activation; MCF7-BRCA1-FFLuc reporter, luminescence, 48 h; response scale: scaled: vehicle 0%, 10 µM genistein 100%; Potency, µM (titrated, usually from 46.1 µM), for inactives: top-dose activation, most hits filed as activators; hit rate 1.1% among 380,000; AID 624202; also: nearly all actives have a fitted effect of over 80% in size
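Luminescence from a BRCA1-driven firefly luciferase in MCF7 cells was read after 48 h compound exposure at 37 C. Data normalized against DMSO and a 10microM genistein activation control, then curve-fitted across the titration.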
EPAC1 antagonist = blocks human EPAC1 exchange factor; EPAC1 GEF assay, Rap1b-BODIPY-GDP exchange fluorescence; hit rate 0.14% among 360,000; AID 720709; Potency, µM (highest dose often 115 µM), inactives show at the top dose activity change, negative = inhibition, actives largely listed as inhibitors;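 also: plate controls were vehicle for no effect and positive control for full effect; nearly all actives have a fitted effect of over 50% in size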
Target sequence (O95398 whole entry, looked up): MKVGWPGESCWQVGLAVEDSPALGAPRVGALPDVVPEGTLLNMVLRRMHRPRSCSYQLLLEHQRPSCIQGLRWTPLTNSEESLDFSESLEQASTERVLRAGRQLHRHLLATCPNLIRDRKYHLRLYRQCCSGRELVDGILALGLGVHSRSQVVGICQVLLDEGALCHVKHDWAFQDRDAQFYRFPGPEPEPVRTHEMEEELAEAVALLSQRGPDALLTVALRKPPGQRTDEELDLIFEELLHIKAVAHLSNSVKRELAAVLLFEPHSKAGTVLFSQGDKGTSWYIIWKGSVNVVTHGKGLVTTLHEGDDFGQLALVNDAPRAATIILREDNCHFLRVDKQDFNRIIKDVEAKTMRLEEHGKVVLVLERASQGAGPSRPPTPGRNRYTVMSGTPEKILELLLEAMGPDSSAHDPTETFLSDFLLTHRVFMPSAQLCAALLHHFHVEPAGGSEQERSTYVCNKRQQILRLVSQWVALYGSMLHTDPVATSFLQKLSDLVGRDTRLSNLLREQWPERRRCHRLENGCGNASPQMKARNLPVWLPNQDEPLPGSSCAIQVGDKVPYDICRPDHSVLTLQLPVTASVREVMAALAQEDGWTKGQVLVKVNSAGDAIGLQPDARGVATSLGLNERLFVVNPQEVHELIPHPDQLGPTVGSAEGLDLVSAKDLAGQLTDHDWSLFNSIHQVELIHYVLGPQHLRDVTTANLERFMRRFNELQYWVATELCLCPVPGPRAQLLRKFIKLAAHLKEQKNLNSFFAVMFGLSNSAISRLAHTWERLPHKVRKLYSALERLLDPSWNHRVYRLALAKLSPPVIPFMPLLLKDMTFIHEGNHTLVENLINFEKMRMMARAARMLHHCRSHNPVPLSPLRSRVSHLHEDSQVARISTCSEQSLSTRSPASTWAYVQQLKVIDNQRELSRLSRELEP
EPAC1 ag = activates human EPAC1 exchange factor | O95398 | AID 720707 | Potency, µM (top dose mostly 154 µM), for the others: at the highest dose activation, usual class: activators | EPAC1 agonist qHTS, biochemical assay; response scale: 100% = response to 6.5 mM cAMP | hit rate 0.073% among 360,000; also: nearly all actives have a fitted effect of over 60% in size
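Read-out is the fluorescence drop as BODIPY-GDP leaves Rap1B (480 nm excitation, 540 nm emission), recorded every 5 minutes over 30 minutes. Reactions held 100 nM EPAC1, 250 nM Rap1B–BODIPY-GDP and 50 uM GDP, with 6.5 mM cAMP setting full activation.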
Active calls of the source: *; ? = inconclusive; nt = not tested or not shown; [ ] = another dose, or the depositor's remark. This is a sample that favours compounds with a hit; in the whole collection about 1.4% have one here. Calls follow the shape of the dose curve; as a rule, active = well fitted curve in the direction sought with a large enough effect; inconclusive = small, poorly fitted or top-dose-only effect, or another doubt; inactive = no such curve, though single readings can be large; an effect the other way counts as inactive or inconclusive. Potency is read from the fitted curve at half-maximal effect.

SMILES	EPAC2 ag	EPAC2 antagonist	USP1-UAF1 inh	BRCA1 expr act	EPAC1 antagonist	EPAC1 ag
CCC1(C)Cc2c(sc3nc(SC)n(Cc4ccccc4)c(=O)c23)CO1 (stereo not given)	6.6%	3.2%	-18.7%	12.6µM*	-6.7%	1.0%
O=C(c1cc2ccccc2[nH]1)c1cc2cc(O)ccc2[nH]1	nt	nt	nt	36.1%	nt	nt
O=C(N/N=C/c1ccc(F)cc1)c1cc(-c2ccco2)nc2ccccc12	-10.8%	9.6%	-39.5%	-55.2%	79.4µM*	0.0%
Cc1cc(/C=C2\SC(=S)NC2=O)c(C)n1-c1cccc(O)c1	14.7%	-16.1%	-19.6%	2.82µM*	?	6.5%
O=C(OC(c1ccccc1)c1nccc2ccccc12)c1ccccc1 (stereo not given)	8.3%	-6.1%	-15.7%	51.8%	-18.5%	23.0%
O=C(NC1CCCCC1)c1ccc(-c2ccccc2)cc1	3.9%	0.4%	-8.1%	2.24µM*	-18.0%	5.9%
Cc1c(C(=O)NC2CCCc3ccccc32)cccc1[N+](=O)[O-] (stereo not given)	3.2%	-12.2%	-4.9%	-32.9%	-5.2%	-0.5%
CC1CCN(c2ccc3c(c2)S(=O)(=O)c2cccc(C(=O)NC4CCCCC4)c2C3=O)CC1	50.1µM*	5.0%	?	-3.5%	5.3%	28.2µM*
CC(C)(C)C(=O)c1c(N)[nH]c(C(=O)c2ccccc2)c1-c1c(F)cccc1F	9.9%	1.9%	nt	-31.7%	-0.4%	-4.6%
O=C1C(N2CCOCC2)=C(n2nnc3ccccc32)C(=O)c2ccccc21	2.1%	-2.0%	14.1µM*	-74.5%	-28.1%	0.5%
Cc1ccc(O)c(C(=O)/C=C/c2ccc3c(c2)OCCCO3)c1	16.1%	-6.8%	-19.0%	7.08µM*	-24.7%	13.1%
O=C(COC(=O)[C@H](Cc1c[nH]c2ccccc12)NC(=O)c1ccc(Cl)cc1)Nc1ccc2c(c1)OCO2	1.4%	-29.8%	-10.3%	0.4%	-23.2%	2.7%
COc1ccc2c(c1)CC/C(=C/c1ccccn1)C2=O	2.9%	-16.2%	-8.2%	12.6µM*	-0.3%	3.8%
Cn1c(CCNC(=O)c2ccco2)nc2cc(NC(=O)c3ccco3)ccc21	3.6%	5.2%	-30.7%	8.91µM*	8.2%	6.3%
c1ccc(SCc2cc(-c3ccccc3)no2)cc1	16.7%	-17.5%	-17.4%	?	-13.2%	9.7%
Cc1cc(C)c(C#N)c(SCC2COc3ccccc3O2)n1 (stereo not given)	5.1%	4.2%	-14.7%	-50.2%	3.5%	0.0%
COc1ccc(/C=C2\CCc3ccccc3C2=O)cc1OC	5.6%	-4.7%	-20.8%	-3.9%	-15.4%	13.7%
O=C(CN1CCN(c2cccc(C(F)(F)F)c2)CC1)N(C1CCCC1)C1CCS(=O)(=O)C1 (stereo not given)	-3.6%	6.6%	-18.3%	2.0%	7.0%	-8.0%
COc1cc(C)ccc1OCc1cc(C(=O)N(C)CCCN2CCOCC2)no1	5.7%	3.6%	-6.5%	7.94µM*	18.7%	2.9%
c1ccc(OCCOc2ncnc3sccc23)cc1	-3.8%	0.4%	-13.1%	7.08µM*	-4.0%	-2.4%
CC(=O)Nc1ccc(NC(=O)c2nc(SCc3ccccc3F)ncc2Cl)cc1	nt	nt	nt	-4.7%	nt	nt
C/C(=N\NC(=O)c1ccccc1N)c1ccc(NC(=O)Cc2ccccc2)cc1	3.9%	-0.4%	1.6%	66.2%	-24.0%	5.9%
COc1ccc(-c2nnc(SCC(=O)N3CCOCC3)o2)cc1	-19.6%	11.1%[57.1 µM]	-7.3%	?	9.3%	-0.1%
CCCC1C2CN(C(C)C)CC=C2C(C#N)=C(N)C1(C#N)C#N (stereo not given)	56.2µM*	35.5µM*	?	15.1%	?	63.1µM*
COC(=O)[C@@]12C[C@@H](CC(=O)N3CCSCC3)C(=O)N(CCc3ccc(OC)c(OC)c3)C1=CCC(C)(C)C2	-6.2%	-9.7%	nt	nt	-12.0%	-1.8%
O=C(CCC1N=C2c3ccccc3N=C(SCc3ccc(Cl)cc3)N2C1=O)N1CCN(c2ccccc2)CC1 (stereo not given)	nt	nt	-13.1%	nt	nt	nt
CCOc1ccc2nc3cc(N=Nc4ccc(N)nc4N)ccc3c(N)c2c1	26.3%	?	15.8µM*	-90.2%	9.3%	-8.5%
CC(C)NC(=O)CSc1nc2sccc2c(=O)n1-c1ccccc1	-6.5%	19.6%	-11.9%	-23.7%	-9.1%	-5.0%
CCN(CC)c1ccc(/C=C(\C#N)C(N)=O)cc1	-2.9%	-15.3%	-3.6%	?	2.3%	4.1%
